Holding throughout (experiment): NCI-60 one-dose screen, 48 h (100 = growth as untreated, 0 = no growth, -100 = all killed)
Holding throughout (details): 10 µM unless noted

Assay [1] relates to HCT-15 colon.
For assay [2], the system named is HT29 colon.
The subject of assay [3] is SNB-75 CNS.
In assay [4] the test system is SNB-19 CNS.
Assay [5] deals with U251 CNS.
The subject of assay [6] is PC-3 prostate.
Assay [7] relates to SK-MEL-5 melanoma.
Assay [8] has as its system UACC-62 melanoma.
Assay [9] relates to LOX IMVI melanoma.
For assay [10], the system named is SK-MEL-28 melanoma.

About 83,000 compounds went through this panel and 20% of them were active in at least one assay; those are over-represented in the sample as a whole.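 Note: values are percent growth. 100 is the growth of untreated cells, values between 100 and 0 indicate rising inhibition; between -100 and 0 indicates cell death.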 A number with no mark means an inactive call. Calls of active or inactive are those of the source. How the source made its calls: active means growth percent below 10; inactive means the rest.

Experimental findings from PubChem BioAssay (NCI) are described below.

With `O=c1[nH]nc(-c2ccccc2)c2c(-c3ccccc3)onc12`, the growth in assay [1] was 32.2%; in assay [2] it was 22.2%; in [3], -5.82% (active); in assay [4] it was 49.9%; in assay [5], 30.6%; in [6], 26.6%. Besides, the growth in [7] is 11%; in assay [8], 34%; in assay [9] it was 49.6%; in [10], 69.8%.
As to `C[C@H]1[C@H]2[C@H]3CC[C@@H]4[C@@]5(C)C/C(=C/c6cccnc6)C(=O)C(C)(C)[C@@H]5CC[C@@]4(C)[C@]3(C)CC[C@]23CO[C@]1(C)[C@@H](C(=O)/C=C\c1cccnc1)C3`, the growth was -15.3% (active) in assay [1]; 26.4% in [2]; 32.7% in assay [3]; 2.48% (active) in [4]; -68% (active) in assay [5]; -3.56% (active) in assay [6]. The growth is -82.2% (active) in assay [7], -25.6% (active) in [8], -85.2% (active) in [9] and -17.8% (active) in [10].
Regarding `O=C1Nc2ccccc2/C1=C/c1cn(C(=O)c2ccc(Cl)cc2)c2ccccc12`, the growth is 92.1% in [1]; 110% in assay [2]; 87.7% in assay [3]; 99.1% in assay [4]; 99.4% in [5]; 95.7% in assay [6]. Moreover, the growth in [7] was 97.7%; in [8], 89.3%; in [9] it was 100%; in assay [10], 93%.
Take `COc1nc2c(c(=O)n1C)CN(c1ccccc1)C(=O)CN2C`: the growth in [1] is 52.7% [100 µM]; in assay [2], 62.3% [100 µM]; in assay [3], 45% [100 µM]; in assay [4], 57.4% [100 µM]; in assay [5], 62.6% [100 µM]; in [6], 37.7% [100 µM]. The growth in assay [7] is 48.4% [100 µM]; in assay [8], 43.9% [100 µM]; in [9], 70.3% [100 µM]; in assay [10] it was 90.4% [100 µM].
As for `O=c1cc(-c2ccc(Cl)cc2)[nH]c2ccccc12`, the growth in assay [1] is 59.1%; in [2], 86.3%; in assay [3], 85.3%; in assay [4], 91.5%; in assay [5], 80%; in assay [6] it was 75.7%. For the same molecule, the growth in assay [7] was 59.1%; in assay [8] it was 67.8%; in [9], 71.4%; in [10], 78.1%.
In the case of `COc1cccc(-c2nn(-c3ccccc3)cc2-c2ccnc(NCCNC(=O)Nc3ccc(Cl)c(Cl)c3)c2)c1`, the growth in [1] was 7.83% (active); in assay [2], -20.5% (active); in [3], -1.39% (active); in assay [4], 28.9%; in assay [5], -11.6% (active); in assay [6] it was 4.19% (active). In addition, the growth in [7] is 3.01% (active); in assay [8], -14.2% (active); in [9], -68.8% (active); in assay [10], 16.1%.
Regarding `O=C(NC(CSSCC(NC(=O)c1ccccc1)C(=O)O)C(=O)O)c1ccccc1` (stereo not given), the growth in assay [1] is 99.8%; in assay [2], 103%; in assay [3] it was 102%; in assay [4], 107%; in assay [5], 104%; in [6] it was 95.8%. The growth is 108% in [7], 99.6% in assay [8], 95.7% in assay [9] and 118% in [10].
For the molecule `CCN(CC)c1nc(SCC(=O)Nc2nc3ccc(C)cc3s2)nc(-c2ccccc2)c1C#N`, the growth in assay [1] is 83.8%; in [2], 79.6%; in [3], 85.6%; in assay [4], 89.5%; in [5], 87.6%; in assay [6], 67%. Besides, the growth in assay [7] is 90.2%; in [8] it was 67.9%; in [9], 98%; in assay [10], 103%.
In the case of `O=c1c2c3c(sc2n2c(-c4cc(-c5ccccc5)nn4-c4ccccc4)nnc2n1Cc1ccccc1)CCCC3`, the growth in assay [1] is 91.3%; in assay [2] it was 88.6%; in assay [3] it was 92.3%; in assay [4], 89.6%; in [5], 70.3%; in assay [6], 69.1%. Further, the growth was 129% in assay [7], 103% in assay [8], 92.9% in [9] and 111% in [10].
In the case of `Cc1occc1-c1n[nH]c(=S)n1N1C(=O)CSC1=S`, the growth was 101% in [1]; 105% in assay [2]; 80.9% in assay [3]; 97% in assay [4]; 100% in [5]; 97.2% in assay [6]. Also, the growth in [7] was 101%; in [8], 91.4%; in [9], 94.1%; in assay [10], 106%.
`C=CCNc1nc(NN2C(=O)c3cccc4cccc(c34)C2=O)nc(-n2cnc3ccccc32)n1`: the growth in assay [1] was 66.7%; in assay [2], 88.9%; in [3], 39.2%; in assay [4], 83.7%; in [5], 63.3%; in assay [6], 67.1%. For the same molecule, the growth in [7] is 64.9%; in assay [8] it was 77.2%; in assay [9], 77.8%; in [10], 103%.
For the molecule `CCN(CCNc1ccc(C)c2sc3ccccc3c(=O)c12)CC(C)(C)O`, the growth in [1] is 28.8%; in assay [2] it was 39.2%; in [3] it was 73.7%; in assay [4], 78%; in assay [5] it was 49.7%; in [6], 71.4%. The growth in assay [7] was 75.9%; in assay [8] it was 53.6%; in assay [9], 54.4%; in assay [10], 79.6%.
With `N#Cc1c(-c2ccccc2)cc(-c2ccc(Nc3nc(Nc4ccc(F)cc4)nc(Nc4ccc(F)cc4)n3)cc2)nc1N`, the growth was 100% in assay [1]; 94.1% in [2]; 87.1% in [3]; 91.7% in assay [4]; 92% in [5]; 75.8% in [6]. Besides, the growth in assay [7] was 92%; in assay [8], 98.6%; in assay [9], 95.5%; in [10] it was 90.1%.
